Test results reported in PubChem BioAssay.
Calls of active or inactive are those of the source.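 The calls were made as follows: active = thallium flux through the channel raised or lowered by more than 3 SD from vehicle-only wells, actives on both sides; inactive = the rest.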

These compounds were tested on F380Y (assay: BK channel mutant inhibitors and activators – cell-based, U2OS BacMam, thallium flux, beta subunits, selectivity assay, profiling panel (AID 1259406;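 also: initial slope of Thallos dye fluorescence rise after thallium is added; log ratio against the mean of 0.3% DMSO vehicle wells on the same plate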)). Conditions: U2OS BacMam BK variants, at 30 µM.

Log fold change Tl+ flux, active:
OCCOCCN1CCN(C2=Nc3ccccc3Sc3ccccc32)CC1 0.134
CC(C)c1nc(CN(C)C(=O)N[C@H](C(=O)N[C@@H](Cc2ccccc2)C[C@H](O)[C@H](Cc2ccccc2)NC(=O)OCc2cncs2)C(C)C)cs1 -0.114
COc1cc2nc(N3CCN(C(=O)C4COc5ccccc5O4)CC3)nc(N)c2cc1OC (configuration not stated) -0.351
CCc1oc2ccccc2c1C(=O)c1cc(Br)c(O)c(Br)c1 0.395
CN1CCC(=C2c3ccccc3C=Cc3ccccc32)CC1 0.15
COC(=O)C1=C(C)NC(C)=C(C(=O)OCC(C)C)C1c1ccccc1[N+](=O)[O-] (configuration not stated) 0.333
CC1(C)O[C@@H]2C[C@H]3[C@@H]4C[C@H](F)C5=CC(=O)C=C[C@]5(C)[C@@]4(F)[C@@H](O)C[C@]3(C)[C@]2(C(=O)CO)O1 0.2

Log fold change Tl+ flux, inactive:
CC(C)[C@H](N)C(=O)OCCOCn1cnc2c(=O)[nH]c(N)nc21 -0.0232
CN1CCC(=C2c3ccccc3CC(=O)c3sccc32)CC1 0.0548
Nc1nnc(-c2cccc(Cl)c2Cl)c(N)n1 -0.00765
CCCN1CCCC[C@H]1C(=O)Nc1c(C)cccc1C 0.0271
COc1cc(OC)c(C(=O)CCCN2CCCC2)c(OC)c1 -0.00984
CC(C)(C)C(O)/C=C/c1ccc2c(c1)OCO2 (configuration not stated) -0.0156
O=C1c2cccc3c2[C@H](CCC3)CN1[C@@H]1CN2CCC1CC2 0.0472
CC(C)(C)NC(=O)[C@@H]1CN(Cc2cccnc2)CCN1C[C@@H](O)C[C@@H](Cc1ccccc1)C(=O)N[C@H]1c2ccccc2C[C@H]1O -0.012
C#C[C@]1(O)CC[C@H]2[C@@H]3CCc4cc(OC)ccc4[C@H]3CC[C@@]21C -0.0454
Cc1ccsc1C(=CCCN1CCC[C@@H](C(=O)O)C1)c1sccc1C 0.0491
COc1cc2nc(N3CCN(C(=O)C4CCCO4)CC3)nc(N)c2cc1OC (configuration not stated) 0.0434
CCN(CC)CCNC(=O)c1cc(Cl)c(N)cc1OC -0.00476
COC(=O)C1=C(C)NC(C)=C(C(=O)O[C@@H]2CCCN(Cc3ccccc3)C2)[C@@H]1c1cccc([N+](=O)[O-])c1 -0.0664
CC1(C)S[C@@H]2[C@H](N=CN3CCCCCC3)C(=O)N2[C@H]1C(=O)O 0.00482
COc1ccccc1N1CCN(CC(O)COc2cccc3ccccc23)CC1 (configuration not stated) -0.03
C[C@@H]1C[C@H]2[C@@H]3C[C@H](F)C4=CC(=O)C(Cl)=C[C@]4(C)[C@@]3(F)[C@@H](O)C[C@]2(C)[C@@]1(O)C(=O)CO 0.0685
COc1cc2c(cc1OC)C(=O)C(CC1CCN(Cc3ccccc3)CC1)C2 (configuration not stated) 0.0206
COc1ccc2nc(S(=O)Cc3ncc(C)c(OC)c3C)[nH]c2c1 (configuration not stated) 0.0402
COc1ccc(C2CNC(=O)C2)cc1OC1CCCC1 (configuration not stated) -0.0147
CC(=O)O[C@H]1C[C@@H]2CC[C@@H]3[C@H](CC[C@@]4(C)[C@H]3C[C@H]([N+]3(C)CCCCC3)[C@@H]4OC(C)=O)[C@@]2(C)C[C@@H]1N1CCCCC1 0.0327
Cc1ncc([N+](=O)[O-])n1CC(O)CCl (configuration not stated) -0.0142
CCOC(=O)O[C@]1(C(=O)OCCl)CC[C@H]2[C@@H]3CCC4=CC(=O)C=C[C@]4(C)[C@H]3[C@@H](O)C[C@@]21C -0.0169
CC(C)NCC(O)COc1ccc(CCOCC2CC2)cc1 (configuration not stated) -0.00418
O=C1[C@H]2CCCC[C@H]2C(=O)N1CCCCN1CCN(c2nsc3ccccc23)CC1 0.0537
Oc1ccc(C2CNCCc3c2cc(O)c(O)c3Cl)cc1 (configuration not stated) 0.0202
C[C@@H]1C[C@H]2[C@@H]3CCC4=CC(=O)C=C[C@]4(C)[C@@]3(F)[C@@H](O)C[C@]2(C)[C@H]1C(=O)CO 0.0533
O=C1CC2(CCCC2)CC(=O)N1CCCCN1CCN(c2ncccn2)CC1 0.0254
CCOC(=O)c1ncn2c1CN(C)C(=O)c1cc(F)ccc1-2 -0.0521
CCCc1nc(C)c2c(=O)[nH]c(-c3cc(S(=O)(=O)N4CCN(CC)CC4)ccc3OCC)nn12 -0.00852
CC(c1cc2ccccc2s1)N(O)C(N)=O (configuration not stated) -0.00504
Clc1ccc2nsnc2c1NC1=NCCN1 -0.038
c1cnc(N2CCN(Cc3ccc4c(c3)OCO4)CC2)nc1 -0.0152

These compounds were tested on F380Y/beta1 in the same assay as above. Conditions: U2OS BacMam BK variants, at 30 µM.

Log fold change Tl+ flux, inactive:
CC(C)[C@H](N)C(=O)OCCOCn1cnc2c(=O)[nH]c(N)nc21 -0.0206
CN1CCC(=C2c3ccccc3CC(=O)c3sccc32)CC1 0.0457
Nc1nnc(-c2cccc(Cl)c2Cl)c(N)n1 -0.046
CCCN1CCCC[C@H]1C(=O)Nc1c(C)cccc1C 0.0176
COc1cc(OC)c(C(=O)CCCN2CCCC2)c(OC)c1 -0.00851
O=C1c2cccc3c2[C@H](CCC3)CN1[C@@H]1CN2CCC1CC2 0.0342
CC(C)(C)NC(=O)[C@@H]1CN(Cc2cccnc2)CCN1C[C@@H](O)C[C@@H](Cc1ccccc1)C(=O)N[C@H]1c2ccccc2C[C@H]1O -0.0545
C#C[C@]1(O)CC[C@H]2[C@@H]3CCc4cc(OC)ccc4[C@H]3CC[C@@]21C -0.0068
Cc1ccsc1C(=CCCN1CCC[C@@H](C(=O)O)C1)c1sccc1C 0.0426
COc1cc2nc(N3CCN(C(=O)C4CCCO4)CC3)nc(N)c2cc1OC (configuration not stated) -0.102
CCN(CC)CCNC(=O)c1cc(Cl)c(N)cc1OC -0.00572
COC(=O)C1=C(C)NC(C)=C(C(=O)O[C@@H]2CCCN(Cc3ccccc3)C2)[C@@H]1c1cccc([N+](=O)[O-])c1 -0.000881
CC1(C)S[C@@H]2[C@H](N=CN3CCCCCC3)C(=O)N2[C@H]1C(=O)O 0.0062
COc1ccccc1N1CCN(CC(O)COc2cccc3ccccc23)CC1 (configuration not stated) -0.0336
C[C@@H]1C[C@H]2[C@@H]3C[C@H](F)C4=CC(=O)C(Cl)=C[C@]4(C)[C@@]3(F)[C@@H](O)C[C@]2(C)[C@@]1(O)C(=O)CO 0.0734
COc1cc2c(cc1OC)C(=O)C(CC1CCN(Cc3ccccc3)CC1)C2 (configuration not stated) -0.0145
COc1ccc2nc(S(=O)Cc3ncc(C)c(OC)c3C)[nH]c2c1 (configuration not stated) 0.0641
COc1ccc(C2CNC(=O)C2)cc1OC1CCCC1 (configuration not stated) -0.0167
CC(=O)O[C@H]1C[C@@H]2CC[C@@H]3[C@H](CC[C@@]4(C)[C@H]3C[C@H]([N+]3(C)CCCCC3)[C@@H]4OC(C)=O)[C@@]2(C)C[C@@H]1N1CCCCC1 0.014
Cc1ncc([N+](=O)[O-])n1CC(O)CCl (configuration not stated) -0.0206
CCOC(=O)O[C@]1(C(=O)OCCl)CC[C@H]2[C@@H]3CCC4=CC(=O)C=C[C@]4(C)[C@H]3[C@@H](O)C[C@@]21C -0.0185
CC(C)NCC(O)COc1ccc(CCOCC2CC2)cc1 (configuration not stated) 0.0244
O=C1[C@H]2CCCC[C@H]2C(=O)N1CCCCN1CCN(c2nsc3ccccc23)CC1 0.0543
Oc1ccc(C2CNCCc3c2cc(O)c(O)c3Cl)cc1 (configuration not stated) -0.0465
C[C@@H]1C[C@H]2[C@@H]3CCC4=CC(=O)C=C[C@]4(C)[C@@]3(F)[C@@H](O)C[C@]2(C)[C@H]1C(=O)CO 0.0836
O=C1CC2(CCCC2)CC(=O)N1CCCCN1CCN(c2ncccn2)CC1 0.0242
CN1CCC(=C2c3ccccc3C=Cc3ccccc32)CC1 -0.0427
CCOC(=O)c1ncn2c1CN(C)C(=O)c1cc(F)ccc1-2 -0.00468
CCCc1nc(C)c2c(=O)[nH]c(-c3cc(S(=O)(=O)N4CCN(CC)CC4)ccc3OCC)nn12 0.00246
CC(c1cc2ccccc2s1)N(O)C(N)=O (configuration not stated) 0.00537
Clc1ccc2nsnc2c1NC1=NCCN1 -0.0369

Log fold change Tl+ flux, active:
OCCOCCN1CCN(C2=Nc3ccccc3Sc3ccccc32)CC1 0.105
CC(C)c1nc(CN(C)C(=O)N[C@H](C(=O)N[C@@H](Cc2ccccc2)C[C@H](O)[C@H](Cc2ccccc2)NC(=O)OCc2cncs2)C(C)C)cs1 -0.406
CC(C)(C)C(O)/C=C/c1ccc2c(c1)OCO2 (configuration not stated) 0.105
COc1cc2nc(N3CCN(C(=O)C4COc5ccccc5O4)CC3)nc(N)c2cc1OC (configuration not stated) -0.143
CCc1oc2ccccc2c1C(=O)c1cc(Br)c(O)c(Br)c1 0.958
COC(=O)C1=C(C)NC(C)=C(C(=O)OCC(C)C)C1c1ccccc1[N+](=O)[O-] (configuration not stated) 0.689
CC1(C)O[C@@H]2C[C@H]3[C@@H]4C[C@H](F)C5=CC(=O)C=C[C@]5(C)[C@@]4(F)[C@@H](O)C[C@]3(C)[C@]2(C(=O)CO)O1 0.211
